“And” between values parts separate entries of the source, which are not always exact repeats. Equal entries are not always repeated. Unmarked numbers belong to inactive results. Inconclusive results are not listed. Entries that show only a call come without a potency. The source made the active and inactive calls. Unless noted, calls come from the whole dose curve; as a rule, active = well fitted curve in the direction sought with a large enough effect in the repeat runs; inconclusive = weak or mixed curves; inactive = no such curve, though single readings can be large; an effect the other way counts as inactive or inconclusive.
How the values were obtained:
[1] = qHTS assay for small molecules that induce genotoxicity in human embryonic kidney cells expressing luciferase-tagged ATAD5 (AID 651632); note: nearly all actives have a fitted effect of over 15% in size; note: potency is the fitted concentration of half-maximal effect
How it was run: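 Quantitative HTS in HEK293T expressing luciferase-tagged ATAD5, whose levels rise upon DNA damage. Exposure ran 16 hr at 37C and 5% CO2, with luminescence read 30 min after Amplite addition at room temperature.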

[2] = qHTS assay for small molecule agonists of the p53 signaling pathway - cell viability (AID 651633; calls by dose curve; note: nearly all actives have a fitted effect of over 30% in size; note: potency is the fitted concentration of half-maximal effect)
How it was run: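 Viability counter-read: CellTiter-Glo luminescence (30 min, room temperature) in the same p53RE-bla plates. These plates had been exposed to compounds for 16 h at 37 C.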

[3] = qHTS assay for small molecules that induce genotoxicity in human embryonic kidney cells expressing luciferase-tagged ATAD5 - cell viability (AID 651634; calls by dose curve; note: nearly all actives have a fitted effect of over 25% in size; note: potency is the fitted concentration of half-maximal effect)
How it was run: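 After 15.5 hr incubation with compound at 37C, 5% CO2, HEK293T ATAD5-luciferase cells received CellTiter-Fluor reagent; fluorescence intensity was quantified following 30 min at 37C.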

[4] = qHTS assay for small molecule disruptors of the mitochondrial membrane potential - cell viability (AID 720634; calls by dose curve;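 note: human HepG2 liver cancer cells; series mostly up to about 83 µM; nearly all actives have a fitted effect of over 20% in size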)
How it was run: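 ATP-based luminescent viability readout (CellTiter-Glo, 30 min, room temperature) in HepG2 cells multiplexed with the m-MPI membrane potential dye; compound exposure lasted 1 hr at 37 C.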

[5] = qHTS assay for small molecule disruptors of the mitochondrial membrane potential (AID 720635); note: potency is the fitted concentration of half-maximal effect
How it was run: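 Mitochondrial membrane potential tracked with Mito-MPS dye, red aggregates (ex 540/em 590 nm) against green monomers (ex 490/em 535 nm). Compound treatment 1 hr at 37C, dye 30 min in HepG2.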

[6] = qHTS assay to test for compound auto fluorescence at 590 nm (red) in HepG2 cells (AID 720674)
How it was run: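 We screened compounds on adherent HepG2 cells, incubating them for an hour at 37 C in 5% CO2 before reading emission at 590 nm under 540 nm excitation; values reflect equivalence to Rose Bengal sodium fluorescence.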

[7] = qHTS assay to test for compound auto fluorescence at 535 nm (green) in HepG2 cells (AID 720675)
[8] = qHTS assay to test for compound auto fluorescence at 460 nm (blue) in HEK293 cells (AID 720678)
How it was run: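 Blue-channel (Ex/Em 405/460 nm) intensity measured in HEK293 cultures after overnight compound exposure at 37C; signal expressed relative to triamterene. Cells plated 2,000 per well in 10% dialyzed FBS medium and allowed 4-5 hr to attach.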

[9] = qHTS assay to test for compound auto fluorescence at 590 nm (red) in HEK293 cells (AID 720679)
How it was run: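 Red-channel autofluorescence (Ex/Em 540/590 nm; Rose Bengal sodium reference) was measured after overnight 37C, 5% CO2 exposure of attached HEK293 cells, 2,000 per well in medium with 10% dialyzed FBS.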

[10] = qHTS assay for small molecule agonists of the p53 signaling pathway (AID 651631; calls by dose curve; note: nearly all actives have a fitted effect of over 15% in size; note: potency is the fitted concentration of half-maximal effect)
How it was run: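 Beta-lactamase reporter activity under p53 response elements was quantified in HCT-116 cells by FRET fluorescence, following 16 h incubation with test compounds at 37 °C and 2 h substrate development at room temperature.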

SMILES	Potency [1]	Potency [2]	Potency [3]	Potency [4]	Potency [5]	outcome [6]	outcome [7]	Potency [8]	outcome [9]	Potency [10]	fluorescence, relative to Rose Bengal [6]	fluorescence, % of fluorescein control [7]	fluorescence, % of triamterene [8]	fluorescence, % of fluorescent control [9]
C[C@@H](C1=C(CCN(C)C)Cc2ccccc21)c1ccccn1	inactive	inactive	inactive	inactive	inactive	inactive	inactive	inactive	inactive					
CCOc1nc2cccc(C(=O)O)c2n1Cc1ccc(-c2ccccc2-c2nn[nH]n2)cc1	inactive	29.8 µM (active)	inactive	inactive	8.41 µM (active)	inactive	inactive	inactive						
CN(C(=O)CCCOc1ccc2[nH]c(=O)ccc2c1)C1CCCCC1		inactive	inactive	inactive		inactive	inactive	inactive	inactive	inactive				
CN(C)CCCNCCCN	inactive	inactive	inactive	inactive	inactive		inactive	inactive						
CC[C@@H]1C[C@H](N(Cc2cc(C(F)(F)F)cc(C(F)(F)F)c2)C(C)=O)c2cc(C(F)(F)F)ccc2N1C(=O)OC(C)C	inactive	inactive	inactive	inactive	4.33 µM (active)	inactive	inactive	inactive						
O=CNc1ccccc1	inactive	inactive	inactive	inactive	inactive	inactive	inactive		inactive					
O=C(NS(=O)(=O)/C=C/c1cccs1)c1ccc(F)cc1Br	1.37 µM (active)	inactive	inactive	inactive	61.1 µM (active)	inactive	inactive	inactive	inactive					
CC(C)CCCCCCOC(=O)c1ccc(C(=O)OCCCCCCC(C)C)c(C(=O)OCCCCCCC(C)C)c1	inactive	inactive	inactive	inactive	inactive	inactive	inactive	inactive	inactive					
O=c1[nH]cnc2ccccc12		inactive		inactive	inactive		inactive		inactive	inactive				
CCCCCCCCCC(=O)OCC	inactive			inactive	inactive	inactive	inactive	inactive	inactive	inactive				
O=C1c2cccc(O)c2C(=O)c2c(O)cc(CO)cc21	inactive	inactive	inactive	inactive	0.864 µM (active)	inactive	inactive	inactive	inactive					
CCCCCCCC/C=C\CCCCCCCC(N)=O	inactive	inactive	inactive	inactive	48.5 µM (active)	inactive	inactive	inactive	inactive					
CCCc1ccccc1	inactive		inactive	inactive		inactive	inactive	inactive	inactive	inactive				
CCCCCCCCCCCCC(=O)O			inactive	inactive	inactive	inactive	inactive	inactive	inactive	inactive				
O=C(NN1CCCC1)NS(=O)(=O)c1ccc(Cl)cc1	inactive	inactive	inactive	inactive	inactive	inactive	inactive							
CCCCCC(CO)CCC (stereo unspecified)	inactive	inactive	inactive	inactive	inactive		inactive	inactive	inactive					
N#CCCNCCC#N	inactive	inactive	inactive	inactive	inactive	inactive	inactive	inactive	inactive					
CCCC[C@H]1CN(CC2CCOCC2)C(=O)OC12CCN(C1(C)CCN(C(=O)c3c(C)ncnc3C)CC1)CC2	inactive			inactive	inactive		inactive		inactive	inactive				
SC1CCCC1	inactive	inactive	inactive	inactive	inactive	inactive	inactive	inactive	inactive					
CCCCOCCOCCOCCOCCO	inactive	inactive	inactive	inactive	inactive		inactive	inactive	inactive					
Oc1ccc(O)c2c(O)cccc12	inactive		inactive	inactive		inactive	inactive		inactive	inactive				
CC(C)NCC(O)c1cc(O)cc(O)c1 (stereo unspecified)	inactive	inactive	inactive	inactive	inactive	inactive	inactive	inactive	inactive					
CC(=O)SCc1ccco1	inactive	inactive	inactive	inactive	inactive	inactive	inactive	inactive	inactive					
O=C(Cl)c1c(Cl)cccc1Cl	inactive	inactive	inactive	inactive	inactive	inactive	inactive	inactive	inactive					
NC1CCN(c2nc3c(cc2F)c(=O)c(C(=O)O)cn3-c2ccc(F)cc2F)C1 (stereo unspecified)	inactive	inactive	inactive	inactive	inactive		inactive	inactive						
CC(C)(C)c1ccc(OCC2CO2)cc1 (stereo unspecified)	inactive	inactive	inactive	inactive	inactive	inactive	inactive							

SMILES	Potency [1]	Potency [2]	Potency [3]	Potency [4]	Potency [5]	outcome [6]	outcome [7]	Potency [8]	outcome [9]	Potency [10]	fluorescence, relative to Rose Bengal [6]	fluorescence, % of fluorescein control [7]	fluorescence, % of triamterene [8]	fluorescence, % of fluorescent control [9]
CC(=O)[C@@]1(O)CC[C@H]2[C@@H]3C[C@H](C)C4=CC(=O)CC[C@]4(C)[C@H]3CC[C@@]21C	inactive		inactive	inactive			inactive	inactive	inactive	inactive				
CCN(CC)CCOC(=O)C1(c2ccccc2)CCCC1	inactive			inactive		inactive	inactive	inactive	inactive	inactive				
CCCCC(CC)COCCCN (stereo unspecified)	inactive					inactive	inactive	inactive	inactive	inactive				
O=C(O)[C@@H]1[C@H]2C[C@H]3c4[nH]c5ccccc5c4CCN3C[C@@H]2CC[C@@H]1O	inactive	inactive	inactive	inactive	11.4 µM (active)						0.127% [at 18.6 µM]	0.513% [at 18.6 µM]	4.22% [at 18.6 µM]	-0.335% [at 18.6 µM]
O=C(O)Cc1cc(I)c(Oc2ccc(O)c(I)c2)c(I)c1		3.59 µM (active) and 43.3 µM (active)	inactive	inactive	68.6 µM (active)	inactive	inactive	inactive		4.52 µM (active) and 24.3 µM (active)				
Cc1ccccn1		inactive		inactive	inactive	inactive	inactive	inactive	inactive	inactive				
O=C(O)/C=C/c1cnc[nH]1		inactive	inactive	inactive	inactive	inactive	inactive	inactive	inactive	inactive				
CC(C)NCC(O)COc1ccc(CC(N)=O)cc1 (stereo unspecified)	inactive	inactive	inactive	inactive		inactive	inactive		inactive					
CN1CCC(=C2c3ccccc3C=Cc3ccccc32)CC1	inactive	inactive	inactive	inactive		inactive	inactive	inactive	inactive					
COC(=O)C(C)=O	inactive	inactive	inactive	inactive		inactive	inactive		inactive					
CCN1CCC[C@H]1CNC(=O)c1c(OC)ccc(Br)c1OC	inactive	inactive		inactive	inactive	inactive	inactive	inactive	inactive					
CCc1nn(C2CCCCC2)c2cc(C3(C#N)CCC(C(=O)O)CC3)ccc12 (stereo unspecified)	inactive	inactive	27.3 µM (active)	inactive		inactive	inactive	inactive	inactive					
CC(=O)c1c(C)c([N+](=O)[O-])c(C(C)(C)C)c([N+](=O)[O-])c1C	inactive	inactive	inactive		54.5 µM (active)	inactive	inactive	inactive	inactive					
O=C1CCCCCO1	inactive	inactive	inactive			inactive	inactive		inactive					
NC(N)=N/N=C/c1c(Cl)cccc1Cl	inactive	inactive	inactive	inactive		inactive	inactive	inactive						
CCCCCCCCCCCCCCCCCBr	inactive	inactive	inactive	inactive							-0.244% [at 18.6 µM]	-0.0441% [at 18.6 µM]	0.159% [at 18.6 µM]	
CC(=O)/C=C/C1C(C)=CCCC1(C)C (stereo unspecified)	inactive	inactive	inactive	inactive		inactive	inactive	inactive						
COC(Cc1ccccc1)OC	inactive	inactive	inactive	inactive		inactive	inactive	inactive	inactive					
CC(C)c1ccc2c(C(C)C)cc(C(C)C)c(S(=O)(=O)O)c2c1	inactive	inactive		inactive	inactive	inactive	inactive	inactive	inactive					
Cc1ccc(C(N)=O)cc1N	inactive	inactive	inactive	inactive	inactive		inactive		inactive					
O=C(CCN1CCN2CCCC2C1)N1c2ccccc2Sc2ccc(Cl)cc21 (stereo unspecified)	inactive	inactive	inactive	inactive		inactive	inactive	inactive	inactive					
CCOC(=O)[C@H](CCc1ccccc1)N[C@H]1CCc2ccccc2N(CC(=O)O)C1=O	inactive	inactive	inactive	inactive		inactive	inactive							
CC(C(=O)O)c1ccc(C(=O)c2ccccc2)s1 (stereo unspecified)	inactive	inactive	inactive								-0.233% [at 18.6 µM]	-0.0168% [at 18.6 µM]	0.0309% [at 18.6 µM]	-0.0493% [at 18.6 µM]
CCOC(=O)CC(C)C	inactive	inactive	inactive	inactive		inactive	inactive	inactive	inactive					
CCCCOC(=O)/C=C\C(=O)OCCCC	inactive	inactive	inactive	inactive		inactive	inactive	inactive	inactive					
